Experimental findings from the supplement of paper PMC10849652 are described below.

Of roughly 7,900 targets only a part is listed; those with a hit were picked by preference. About 0.6% of all pairs of compound and target were hits. A number with no mark means an inactive call.

Chain of UniProt O60934 (O60934 whole entry, looked up): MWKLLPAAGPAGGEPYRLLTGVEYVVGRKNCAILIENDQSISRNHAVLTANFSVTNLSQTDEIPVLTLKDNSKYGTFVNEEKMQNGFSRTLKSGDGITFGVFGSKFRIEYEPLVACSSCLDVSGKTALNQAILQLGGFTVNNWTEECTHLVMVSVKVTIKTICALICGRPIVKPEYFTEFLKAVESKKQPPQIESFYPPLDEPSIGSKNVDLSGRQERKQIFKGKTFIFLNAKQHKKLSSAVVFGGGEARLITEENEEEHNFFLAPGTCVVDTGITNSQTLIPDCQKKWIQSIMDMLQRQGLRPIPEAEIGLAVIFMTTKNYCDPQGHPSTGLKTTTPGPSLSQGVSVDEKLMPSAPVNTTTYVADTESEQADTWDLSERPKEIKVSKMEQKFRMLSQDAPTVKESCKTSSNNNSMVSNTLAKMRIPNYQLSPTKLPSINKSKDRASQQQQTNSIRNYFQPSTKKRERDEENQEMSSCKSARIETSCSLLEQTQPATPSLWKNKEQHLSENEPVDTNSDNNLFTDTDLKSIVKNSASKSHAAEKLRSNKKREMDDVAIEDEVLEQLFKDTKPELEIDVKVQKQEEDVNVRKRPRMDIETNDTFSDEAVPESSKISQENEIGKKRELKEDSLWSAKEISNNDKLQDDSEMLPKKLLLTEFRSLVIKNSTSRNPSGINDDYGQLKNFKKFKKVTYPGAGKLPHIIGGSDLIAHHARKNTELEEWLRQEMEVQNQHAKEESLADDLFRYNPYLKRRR
Chain of UniProt Q9NWU1 (Q9NWU1 whole entry, looked up): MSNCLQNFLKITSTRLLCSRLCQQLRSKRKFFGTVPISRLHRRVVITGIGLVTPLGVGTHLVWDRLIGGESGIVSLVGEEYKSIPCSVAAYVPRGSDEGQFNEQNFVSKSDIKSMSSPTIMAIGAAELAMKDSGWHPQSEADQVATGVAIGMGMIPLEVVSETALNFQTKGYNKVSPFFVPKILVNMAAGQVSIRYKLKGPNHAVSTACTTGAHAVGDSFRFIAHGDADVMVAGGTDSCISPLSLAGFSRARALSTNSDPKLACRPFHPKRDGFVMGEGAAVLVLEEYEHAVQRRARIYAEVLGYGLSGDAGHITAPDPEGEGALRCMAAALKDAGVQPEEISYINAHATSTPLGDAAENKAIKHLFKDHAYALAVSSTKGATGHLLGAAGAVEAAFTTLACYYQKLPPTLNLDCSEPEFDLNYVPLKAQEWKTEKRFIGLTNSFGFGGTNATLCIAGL
Chain of UniProt Q8N573 (Q8N573 whole entry, looked up): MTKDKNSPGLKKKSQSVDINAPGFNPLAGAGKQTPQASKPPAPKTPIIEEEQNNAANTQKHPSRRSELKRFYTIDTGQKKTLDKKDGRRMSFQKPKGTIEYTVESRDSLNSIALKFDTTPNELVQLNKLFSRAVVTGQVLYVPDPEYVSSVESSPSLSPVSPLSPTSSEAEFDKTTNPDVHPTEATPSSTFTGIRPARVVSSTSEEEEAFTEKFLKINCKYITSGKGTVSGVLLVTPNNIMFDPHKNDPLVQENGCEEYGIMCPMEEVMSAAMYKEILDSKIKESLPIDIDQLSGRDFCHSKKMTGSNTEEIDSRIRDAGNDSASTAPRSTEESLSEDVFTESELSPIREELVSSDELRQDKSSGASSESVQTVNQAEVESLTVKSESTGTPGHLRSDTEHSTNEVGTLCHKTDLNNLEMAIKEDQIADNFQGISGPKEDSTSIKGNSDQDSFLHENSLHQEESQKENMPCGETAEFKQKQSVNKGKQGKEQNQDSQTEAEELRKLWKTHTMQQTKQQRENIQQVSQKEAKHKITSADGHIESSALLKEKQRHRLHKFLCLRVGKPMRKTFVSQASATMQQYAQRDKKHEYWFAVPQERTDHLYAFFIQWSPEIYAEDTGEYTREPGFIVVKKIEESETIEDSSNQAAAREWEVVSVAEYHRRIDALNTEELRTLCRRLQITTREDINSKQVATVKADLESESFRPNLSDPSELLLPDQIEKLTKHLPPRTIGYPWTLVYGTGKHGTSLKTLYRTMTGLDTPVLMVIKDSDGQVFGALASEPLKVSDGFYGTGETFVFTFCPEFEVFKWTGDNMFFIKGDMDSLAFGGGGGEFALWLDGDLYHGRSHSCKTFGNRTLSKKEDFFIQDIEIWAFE
Chain of UniProt Q9H081 (Q9H081 whole entry, looked up): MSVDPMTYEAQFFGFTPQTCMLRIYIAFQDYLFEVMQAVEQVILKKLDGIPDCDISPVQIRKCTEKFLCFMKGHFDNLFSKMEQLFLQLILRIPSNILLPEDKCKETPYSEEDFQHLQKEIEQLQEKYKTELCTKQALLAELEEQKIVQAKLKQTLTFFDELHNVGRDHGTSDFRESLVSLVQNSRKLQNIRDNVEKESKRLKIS
Chain of UniProt P52948 (P52948 whole entry, looked up): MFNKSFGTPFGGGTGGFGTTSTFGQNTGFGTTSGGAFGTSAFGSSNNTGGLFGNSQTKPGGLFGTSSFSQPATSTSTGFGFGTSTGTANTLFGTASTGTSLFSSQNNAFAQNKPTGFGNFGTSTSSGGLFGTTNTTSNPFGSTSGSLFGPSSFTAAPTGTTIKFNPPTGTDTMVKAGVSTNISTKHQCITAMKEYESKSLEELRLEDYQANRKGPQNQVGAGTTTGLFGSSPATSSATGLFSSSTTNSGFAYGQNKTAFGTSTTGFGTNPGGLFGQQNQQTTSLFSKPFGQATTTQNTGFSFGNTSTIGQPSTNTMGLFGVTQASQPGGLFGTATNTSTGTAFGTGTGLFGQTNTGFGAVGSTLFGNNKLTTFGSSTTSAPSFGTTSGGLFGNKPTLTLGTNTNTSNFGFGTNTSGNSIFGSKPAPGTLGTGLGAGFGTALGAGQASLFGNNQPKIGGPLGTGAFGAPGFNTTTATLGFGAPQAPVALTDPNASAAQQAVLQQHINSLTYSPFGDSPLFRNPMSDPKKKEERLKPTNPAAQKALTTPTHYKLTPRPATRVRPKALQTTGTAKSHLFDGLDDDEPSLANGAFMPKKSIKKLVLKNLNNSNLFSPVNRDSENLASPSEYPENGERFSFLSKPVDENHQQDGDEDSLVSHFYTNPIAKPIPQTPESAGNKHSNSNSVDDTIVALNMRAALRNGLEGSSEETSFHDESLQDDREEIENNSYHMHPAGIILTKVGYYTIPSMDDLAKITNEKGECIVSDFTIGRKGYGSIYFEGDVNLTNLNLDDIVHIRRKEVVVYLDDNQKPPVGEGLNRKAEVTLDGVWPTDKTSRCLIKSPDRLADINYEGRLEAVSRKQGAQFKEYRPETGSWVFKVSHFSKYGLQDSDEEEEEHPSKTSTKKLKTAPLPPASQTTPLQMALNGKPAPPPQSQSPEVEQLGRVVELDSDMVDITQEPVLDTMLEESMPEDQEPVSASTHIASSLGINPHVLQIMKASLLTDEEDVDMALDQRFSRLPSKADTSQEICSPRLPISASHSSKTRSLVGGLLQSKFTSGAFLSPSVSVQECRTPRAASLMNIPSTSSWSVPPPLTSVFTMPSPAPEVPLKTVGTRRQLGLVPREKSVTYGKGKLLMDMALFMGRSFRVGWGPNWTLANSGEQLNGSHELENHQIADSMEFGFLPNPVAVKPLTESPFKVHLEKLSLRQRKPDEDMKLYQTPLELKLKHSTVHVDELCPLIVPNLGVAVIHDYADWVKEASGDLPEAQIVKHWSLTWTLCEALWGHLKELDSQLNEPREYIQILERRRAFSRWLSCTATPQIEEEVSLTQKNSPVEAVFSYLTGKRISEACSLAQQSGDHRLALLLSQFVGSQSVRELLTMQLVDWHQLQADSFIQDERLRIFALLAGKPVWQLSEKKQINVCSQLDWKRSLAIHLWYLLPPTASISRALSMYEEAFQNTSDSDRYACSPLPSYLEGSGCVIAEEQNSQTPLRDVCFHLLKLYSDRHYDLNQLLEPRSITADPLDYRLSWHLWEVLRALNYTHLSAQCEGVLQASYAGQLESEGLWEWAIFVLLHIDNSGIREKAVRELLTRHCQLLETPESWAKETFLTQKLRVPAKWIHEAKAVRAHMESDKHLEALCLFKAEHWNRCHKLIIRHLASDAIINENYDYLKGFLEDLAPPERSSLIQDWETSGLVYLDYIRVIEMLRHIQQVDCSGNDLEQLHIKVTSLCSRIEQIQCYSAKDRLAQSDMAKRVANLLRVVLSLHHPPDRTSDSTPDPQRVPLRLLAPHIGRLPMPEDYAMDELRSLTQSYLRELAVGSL
Chain of UniProt P55209 (P55209 whole entry, looked up): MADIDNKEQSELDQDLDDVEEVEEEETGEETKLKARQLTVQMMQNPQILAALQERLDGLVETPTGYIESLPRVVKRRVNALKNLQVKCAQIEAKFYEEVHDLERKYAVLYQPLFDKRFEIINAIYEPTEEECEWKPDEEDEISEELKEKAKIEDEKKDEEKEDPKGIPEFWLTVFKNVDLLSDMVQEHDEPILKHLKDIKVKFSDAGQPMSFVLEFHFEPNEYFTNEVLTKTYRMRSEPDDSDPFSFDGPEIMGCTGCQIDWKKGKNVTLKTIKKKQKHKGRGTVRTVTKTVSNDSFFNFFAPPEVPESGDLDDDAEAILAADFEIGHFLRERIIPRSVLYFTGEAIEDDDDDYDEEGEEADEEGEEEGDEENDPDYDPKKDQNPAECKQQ
Chain of UniProt Q13153 (Q13153 whole entry, looked up): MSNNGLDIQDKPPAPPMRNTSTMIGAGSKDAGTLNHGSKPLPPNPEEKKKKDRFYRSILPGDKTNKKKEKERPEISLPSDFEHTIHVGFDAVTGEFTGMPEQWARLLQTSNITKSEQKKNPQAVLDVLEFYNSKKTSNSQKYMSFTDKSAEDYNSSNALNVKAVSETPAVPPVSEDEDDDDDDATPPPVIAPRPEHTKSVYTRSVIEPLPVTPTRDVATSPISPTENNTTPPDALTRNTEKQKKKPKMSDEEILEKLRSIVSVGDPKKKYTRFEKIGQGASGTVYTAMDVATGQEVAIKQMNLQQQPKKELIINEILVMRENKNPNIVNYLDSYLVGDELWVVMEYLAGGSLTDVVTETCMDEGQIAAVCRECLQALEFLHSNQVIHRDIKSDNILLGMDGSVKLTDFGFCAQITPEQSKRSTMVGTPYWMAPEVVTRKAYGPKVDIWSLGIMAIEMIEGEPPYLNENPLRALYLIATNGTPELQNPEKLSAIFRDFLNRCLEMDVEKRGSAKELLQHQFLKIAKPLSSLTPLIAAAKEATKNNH

Compound in one experiment: CCCCN(Cc1ccc(C(=O)NO)cc1)C(=O)Nc1ccccc1 [Nexturastat A]
In words: log2 fold change, soluble protein after heating vs DMSO (PISA); higher = thermal stabilisation; K562 cells, 10 uM, 30 min; active = over 0.2 and 3.5 SD of the protein, either way, in both replicates (recomputed). An outline of the steps: (§1)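 K562 cells at 2×10^6 cells/mL were treated for 30 min with 10 μM compound, and aliquots were heated for 3 min over 48°C-58°C before pooling. Extraction used PBS with 0.5% NP-40 at 4°C, and soluble protein was the supernatant after 21,000xg for 90 min, measured by TMTpro 16plex LC-MS/MS with channel sums equalised. Thermal stability values, relative to control samples and from duplicates, are log2 fold changes.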
Take MRPS12 (UniProt O15235): the log2 fold change was 0.201.

Consider MRPS31 (UniProt Q92665), for which the log2 fold change was 0.111.

For the target NMD3 (UniProt Q96D46), the log2 fold change is -0.079.

For the target NAP1L1 (UniProt P55209), the log2 fold change is -0.003.

In the case of NACC1 (UniProt Q96RE7), the log2 fold change is -0.036.

Consider NCK1 (UniProt P16333), for which the log2 fold change was 0.12.

In the case of OXR1 (UniProt Q8N573), the log2 fold change is -0.025.

With MIS12 (UniProt Q9H081), the log2 fold change was 0.056.

Regarding NDUFS8 (UniProt O00217), the log2 fold change was -0.136.

For PAK1 isoform 2 (UniProt Q13153), the log2 fold change is -0.01.

As to NFATC3 (UniProt Q12968), the log2 fold change was 0.047.

Consider NOP2 isoform 4 (UniProt P46087), for which the log2 fold change is 0.2.

As to NUP98 (UniProt P52948), the log2 fold change was 0.061.

OXSM (UniProt Q9NWU1): the log2 fold change was -0.061.

For NBN (UniProt O60934), the log2 fold change was -0.03.

Compound in a further experiment: CCCS(=O)(=O)Nc1ccc(F)c(C(=O)c2c[nH]c3ncc(-c4ccc(Cl)cc4)cc23)c1F [vemurafenib]
The description is as above. A digest of the protocol: as §1
As for NUDT21 (UniProt O43809), the log2 fold change is 0.02.

As to NUCKS1 (UniProt Q9H1E3), the log2 fold change was 0.017.

For the target NUDT1 (UniProt P36639), the log2 fold change is -0.004.

For MRPS2 (UniProt Q9Y399), the log2 fold change is 0.126.

As for NDUFA12 (UniProt Q9UI09), the log2 fold change was 0.039.

Consider OGFR (UniProt Q9NZT2), for which the log2 fold change is 0.075.

Regarding NIBAN1 (UniProt Q9BZQ8), the log2 fold change is 0.046.

Regarding NSMCE4A (UniProt Q9NXX6), the log2 fold change was 0.088.

MUL1 (UniProt Q969V5): the log2 fold change was -0.039.

Take NDUFS7 (UniProt O75251): the log2 fold change was -0.025.

As for OTULIN (UniProt Q96BN8), the log2 fold change is -0.023.

MOV10 (UniProt Q9HCE1): the log2 fold change is -0.027.

Turning to NCAPH (UniProt Q15003), the log2 fold change is 0.068.

Regarding NOP56 (UniProt O00567), the log2 fold change was -0.018.

On to OTUD4 (UniProt Q01804), for which the log2 fold change is -0.016.

As for NA, A0A096LPI6, the log2 fold change was 0.008.

For the target MSH6 (UniProt P52701), the log2 fold change is 0.119.

On to NCAPD2 (UniProt Q15021), for which the log2 fold change was 0.119.

Turning to NCOA7 (UniProt Q8NI08), the log2 fold change was 0.008.

For the target NDUFA6 (UniProt P56556), the log2 fold change is 0.04.

Take NME7 (UniProt Q9Y5B8): the log2 fold change was -0.037.

As to NFATC2IP (UniProt Q8NCF5), the log2 fold change was -0.01.

With MMS19 isoform 8 (UniProt Q96T76), the log2 fold change was 0.047.

NMT2 (UniProt O60551): the log2 fold change was -0.034.

Regarding MRPS12 (UniProt O15235), the log2 fold change was -0.146.

For the target MRPS31 (UniProt Q92665), the log2 fold change is -0.041.

Turning to NMD3 (UniProt Q96D46), the log2 fold change was 0.077.

NAP1L1 (UniProt P55209): the log2 fold change is 0.04.

For NACC1 (UniProt Q96RE7), the log2 fold change was 0.154.

NCK1 (UniProt P16333): the log2 fold change is 0.031.

For OXR1 (UniProt Q8N573), the log2 fold change was 0.023.

For the target MIS12 (UniProt Q9H081), the log2 fold change was 0.074.

As to NDUFS8 (UniProt O00217), the log2 fold change is 0.02.

Turning to PAK1 isoform 2 (UniProt Q13153), the log2 fold change is 0.019.

NFATC3 (UniProt Q12968): the log2 fold change was -0.033.

Turning to NOP2 isoform 4 (UniProt P46087), the log2 fold change was -0.433.

In the case of NUP98 (UniProt P52948), the log2 fold change is 0.037.

OXSM (UniProt Q9NWU1): the log2 fold change was 0.01.

NBN (UniProt O60934): the log2 fold change is 0.081.

Compound in a further experiment: CCCS(=O)(=O)Nc1ccc(F)c(C(=O)c2c[nH]c3ncc(Cl)cc23)c1F
Described as above. A digest of the protocol: as §1
Regarding NUDT21 (UniProt O43809), the log2 fold change was -0.053.

Consider NUCKS1 (UniProt Q9H1E3), for which the log2 fold change is -0.061.

Regarding NUDT1 (UniProt P36639), the log2 fold change was 0.209.

In the case of MRPS2 (UniProt Q9Y399), the log2 fold change was 0.041.

With NDUFA12 (UniProt Q9UI09), the log2 fold change is 0.03.

Take OGFR (UniProt Q9NZT2): the log2 fold change was 0.002.

With NIBAN1 (UniProt Q9BZQ8), the log2 fold change is 0.083.

In the case of NSMCE4A (UniProt Q9NXX6), the log2 fold change is -0.041.

On to MUL1 (UniProt Q969V5), for which the log2 fold change is 0.024.

Turning to NDUFS7 (UniProt O75251), the log2 fold change was 0.028.

Turning to OTULIN (UniProt Q96BN8), the log2 fold change was 0.171.

Consider MOV10 (UniProt Q9HCE1), for which the log2 fold change is -0.048.

NCAPH (UniProt Q15003): the log2 fold change is 0.065.

Take NOP56 (UniProt O00567): the log2 fold change was -0.065.

On to OTUD4 (UniProt Q01804), for which the log2 fold change is 0.007.

NA, A0A096LPI6: the log2 fold change is 0.052.

Consider MSH6 (UniProt P52701), for which the log2 fold change is 0.194.

Take NCAPD2 (UniProt Q15021): the log2 fold change is 0.041.

In the case of NCOA7 (UniProt Q8NI08), the log2 fold change was -0.005.

NDUFA6 (UniProt P56556): the log2 fold change was 0.198.

For NME7 (UniProt Q9Y5B8), the log2 fold change is 0.081.

Consider NFATC2IP (UniProt Q8NCF5), for which the log2 fold change was 0.014.

Take MMS19 isoform 8 (UniProt Q96T76): the log2 fold change is 0.1.

As for NMT2 (UniProt O60551), the log2 fold change was 0.031.

In the case of MRPS12 (UniProt O15235), the log2 fold change is 0.032.

On to MRPS31 (UniProt Q92665), for which the log2 fold change is 0.054.

For NMD3 (UniProt Q96D46), the log2 fold change was 0.03.

With NAP1L1 (UniProt P55209), the log2 fold change is 0.011.

As for NACC1 (UniProt Q96RE7), the log2 fold change was 0.064.

Consider NCK1 (UniProt P16333), for which the log2 fold change is 0.116.

Take OXR1 (UniProt Q8N573): the log2 fold change was -0.013.

Turning to MIS12 (UniProt Q9H081), the log2 fold change was -0.002.

Take NDUFS8 (UniProt O00217): the log2 fold change was -0.006.

PAK1 isoform 2 (UniProt Q13153): the log2 fold change is -0.036.

With NFATC3 (UniProt Q12968), the log2 fold change is 0.094.

Take NOP2 isoform 4 (UniProt P46087): the log2 fold change is -0.051.

In the case of NUP98 (UniProt P52948), the log2 fold change was 0.068.

Take OXSM (UniProt Q9NWU1): the log2 fold change is 0.045.

Consider NBN (UniProt O60934), for which the log2 fold change was 0.047.
